The full data set covers some 7,900 targets. This sample favours those with a hit. About 0.6% of all pairs of compound and target were hits.
How the values were obtained:
Experiment in all cases: log2 fold change, soluble protein after heating vs DMSO (PISA); higher = thermal stabilisation; K562 cells, 10 uM, 30 min; active = over 0.2 and 3.5 SD of the protein, either way, in both replicates (recomputed)
ibrutinib = compound: C=CC(=O)N1CCC[C@@H](n2nc(-c3ccc(Oc4ccccc4)cc3)c3c(N)ncnc32)C1 [ibrutinib]
Summary of the method: (§1)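 Thermal stability values are relative to control samples and come from duplicates. They are expressed as log2 fold changes. For measurement, K562 cells (2×10^6 cells/mL) received 10 μM compound for 30 min, and aliquots were heated for 3 min over 48°C-58°C, pooled, and extracted at 4°C in PBS with 0.5% NP-40. Soluble protein, the supernatant after 21,000xg for 90 min, was quantified by TMTpro 16plex LC-MS/MS with equalised channel sums.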

[1] = compound: CC(=O)c1cnc2ccc(-c3cc(Cl)c(O)c(Cl)c3)nc2c1N[C@H]1CC[C@H](CN(C)C)CC1
Summary of the method: as §1

[2] = compound: CC(C)(O)CC(=O)NCCn1ccc2ncnc(Nc3ccc(Oc4cccc(C(F)(F)F)c4)c(Cl)c3)c21
Summary of the method: as §1

[3] = compound: CC(C)C1=C2N=C(C=C(N2N=C1)NCC3=CC=CC=C3)NCCCCCCN
Summary of the method: as §1

[4] = compound: CC1=C(C(CC(=O)N1)C2=CC=C(C=C2)C(F)(F)F)C(=O)NC3=C(C=C4C(=C3)C=NN4)F
Summary of the method: as §1

[5] = compound: CC1=C(C2=C(C=C1)C(=O)C3=CC=CC=C3N2CCCN)C
Summary of the method: as §1

[6] = compound: CC1=C(C=C(C=C1)NC(=O)C2=CC(=CC=C2)C(C)(C)C#N)NC3=CC4=C(C=C3)N=CN(C4=O)C
Summary of the method: as §1

[7] = compound: CC1=CC=C(C=C1)SC2=C3C=C(SC3=CN=C2)C(=O)N
Summary of the method: as §1

Nexturastat A = compound: CCCCN(Cc1ccc(C(=O)NO)cc1)C(=O)Nc1ccccc1 [Nexturastat A]
Summary of the method: as §1

vemurafenib = compound: CCCS(=O)(=O)Nc1ccc(F)c(C(=O)c2c[nH]c3ncc(-c4ccc(Cl)cc4)cc23)c1F [vemurafenib]
Summary of the method: as §1

[8] = compound: CCCS(=O)(=O)Nc1ccc(F)c(C(=O)c2c[nH]c3ncc(Cl)cc23)c1F
Summary of the method: as §1

[9] = compound: CCCc1cc(C)[nH]c(=O)c1CNC(=O)c1cc(-c2ccnc(N3CCN(C)CC3)c2)cc2c1cnn2C(C)C
Summary of the method: as §1

givinostat = compound: CCN(CC)Cc1ccc2cc(COC(=O)Nc3ccc(C(=O)NO)cc3)ccc2c1 [givinostat]
Summary of the method: as §1

barasertib = compound: CCN(CCCOc1ccc2c(Nc3cc(CC(=O)Nc4cccc(F)c4)[nH]n3)ncnc2c1)CCOP(=O)(O)O [barasertib]
Summary of the method: as §1

ralimetinib = compound: CC(C)(C)Cn1c(N)nc2ccc(-c3[nH]c(C(C)(C)C)nc3-c3ccc(F)cc3)nc21 [ralimetinib]
Summary of the method: as §1

[10] = compound: CC(C)C[C@@H](C=O)NC(=O)[C@H](CC(C)C)NC(=O)[C@H](CC(C)C)NC(=O)OCc1ccccc1
Summary of the method: as §1

[11] = compound: CC1=C(C=C(C=C1)NC(=O)C2=CC(=CC=C2)N(C)C)NC(=O)C3=CC=C(C=C3)O
Summary of the method: as §1

IRAK-1-4 Inhibitor I = compound: C1COCCN1CCN2C3=CC=CC=C3N=C2NC(=O)C4=CC(=CC=C4)[N+](=O)[O-] [IRAK-1-4 Inhibitor I]
Summary of the method: as §1

pinometostat = compound: CC(C)N(C[C@H]1O[C@@H](n2cnc3c(N)ncnc32)[C@H](O)[C@@H]1O)[C@H]1C[C@@H](CCc2nc3cc(C(C)(C)C)ccc3[nH]2)C1 [pinometostat]
Summary of the method: as §1

[12] = compound: CC1=NC(=CC=C1)C2=C(N=C(N2)C(C)(C)C)C3=CC4=NC=CN=C4C=C3
Summary of the method: as §1

UniProt Q9BZM6, sequence (Q9BZM6 whole entry, looked up): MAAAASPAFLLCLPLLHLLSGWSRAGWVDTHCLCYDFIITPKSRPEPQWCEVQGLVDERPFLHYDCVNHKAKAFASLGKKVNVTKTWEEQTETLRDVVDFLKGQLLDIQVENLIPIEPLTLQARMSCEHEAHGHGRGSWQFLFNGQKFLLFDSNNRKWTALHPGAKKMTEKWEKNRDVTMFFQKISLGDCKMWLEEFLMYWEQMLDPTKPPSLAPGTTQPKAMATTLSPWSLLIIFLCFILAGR
UniProt O95857, sequence (O95857 whole entry, looked up): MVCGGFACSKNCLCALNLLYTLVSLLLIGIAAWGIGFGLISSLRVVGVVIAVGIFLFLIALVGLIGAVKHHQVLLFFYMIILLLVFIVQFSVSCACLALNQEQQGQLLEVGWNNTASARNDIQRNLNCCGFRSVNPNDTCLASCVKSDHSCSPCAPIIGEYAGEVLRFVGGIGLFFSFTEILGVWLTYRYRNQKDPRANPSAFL
UniProt P36406, sequence (P36406 whole entry, looked up): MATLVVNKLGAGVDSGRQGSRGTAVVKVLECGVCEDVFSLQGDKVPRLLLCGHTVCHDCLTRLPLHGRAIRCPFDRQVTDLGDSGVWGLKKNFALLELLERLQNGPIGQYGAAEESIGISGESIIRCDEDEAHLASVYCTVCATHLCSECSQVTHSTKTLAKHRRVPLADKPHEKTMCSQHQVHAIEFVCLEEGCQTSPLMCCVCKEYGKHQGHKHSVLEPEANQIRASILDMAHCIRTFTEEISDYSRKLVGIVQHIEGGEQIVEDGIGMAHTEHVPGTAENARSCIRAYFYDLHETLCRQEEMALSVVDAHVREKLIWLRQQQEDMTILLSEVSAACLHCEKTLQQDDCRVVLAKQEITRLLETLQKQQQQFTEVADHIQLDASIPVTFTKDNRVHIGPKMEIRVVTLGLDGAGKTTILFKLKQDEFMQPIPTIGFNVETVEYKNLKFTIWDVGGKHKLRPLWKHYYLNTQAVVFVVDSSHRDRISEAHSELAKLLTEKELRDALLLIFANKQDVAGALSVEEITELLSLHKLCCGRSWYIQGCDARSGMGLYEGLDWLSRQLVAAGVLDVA
UniProt O00124, sequence (O00124 whole entry, looked up): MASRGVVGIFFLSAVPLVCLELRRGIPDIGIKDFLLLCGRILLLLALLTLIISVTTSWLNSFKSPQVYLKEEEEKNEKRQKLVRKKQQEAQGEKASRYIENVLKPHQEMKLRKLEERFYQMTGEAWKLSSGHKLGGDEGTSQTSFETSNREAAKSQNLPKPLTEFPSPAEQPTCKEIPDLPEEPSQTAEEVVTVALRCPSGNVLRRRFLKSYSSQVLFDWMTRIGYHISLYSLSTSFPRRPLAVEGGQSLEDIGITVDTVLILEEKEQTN
UniProt Q5VZI3, sequence (Q5VZI3 whole entry, looked up): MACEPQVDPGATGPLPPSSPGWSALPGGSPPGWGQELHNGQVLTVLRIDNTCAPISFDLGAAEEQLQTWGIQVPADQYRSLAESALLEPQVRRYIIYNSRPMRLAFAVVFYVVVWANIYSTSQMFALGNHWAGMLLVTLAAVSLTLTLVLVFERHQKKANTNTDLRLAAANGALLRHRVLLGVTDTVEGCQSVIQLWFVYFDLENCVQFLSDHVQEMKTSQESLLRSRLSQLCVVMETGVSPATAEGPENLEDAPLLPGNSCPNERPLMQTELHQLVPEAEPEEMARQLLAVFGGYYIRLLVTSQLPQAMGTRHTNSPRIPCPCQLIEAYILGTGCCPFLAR
UniProt P61960, sequence (P61960 whole entry, looked up): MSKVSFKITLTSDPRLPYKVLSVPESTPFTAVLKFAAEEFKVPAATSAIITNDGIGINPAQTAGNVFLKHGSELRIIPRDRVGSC
UniProt Q96ET8, sequence (Q96ET8 whole entry, looked up): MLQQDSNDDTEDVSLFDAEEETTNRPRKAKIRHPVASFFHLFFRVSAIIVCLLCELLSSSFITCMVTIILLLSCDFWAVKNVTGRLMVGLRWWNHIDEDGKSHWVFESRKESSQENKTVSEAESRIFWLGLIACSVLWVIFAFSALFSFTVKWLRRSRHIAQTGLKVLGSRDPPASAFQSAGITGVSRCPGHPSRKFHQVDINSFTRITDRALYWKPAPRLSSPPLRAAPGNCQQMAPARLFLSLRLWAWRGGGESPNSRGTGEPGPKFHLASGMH
UniProt Q6ZVM7, sequence (Q6ZVM7 whole entry, looked up): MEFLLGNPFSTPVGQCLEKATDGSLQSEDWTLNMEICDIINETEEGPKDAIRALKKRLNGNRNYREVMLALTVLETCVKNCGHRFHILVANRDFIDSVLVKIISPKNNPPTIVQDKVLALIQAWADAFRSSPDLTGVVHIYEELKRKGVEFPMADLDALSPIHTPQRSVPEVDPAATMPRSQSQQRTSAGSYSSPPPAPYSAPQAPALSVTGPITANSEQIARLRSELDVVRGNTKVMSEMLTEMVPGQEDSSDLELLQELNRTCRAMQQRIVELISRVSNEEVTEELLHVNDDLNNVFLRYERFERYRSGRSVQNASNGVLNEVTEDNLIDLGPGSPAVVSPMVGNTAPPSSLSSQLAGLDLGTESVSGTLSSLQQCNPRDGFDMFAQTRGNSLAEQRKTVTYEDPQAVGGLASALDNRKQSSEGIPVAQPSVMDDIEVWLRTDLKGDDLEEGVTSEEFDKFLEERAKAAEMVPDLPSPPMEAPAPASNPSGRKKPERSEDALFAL

For UFM1 isoform 2 (UniProt P61960), the log2 fold change (ibrutinib) was 0.025 (inactive), the log2 fold change [1] was 0.052 (inactive) and the log2 fold change [2] was 0.018 (inactive). For the same target, the log2 fold change [3] was -0.013 (inactive), the log2 fold change [4] was 0.026 (inactive) and the log2 fold change [5] was 0.035 (inactive). The log2 fold change [6] was 0.004 (inactive), the log2 fold change [7] was -0.01 (inactive) and the log2 fold change (Nexturastat A) was -0.36 (active). The log2 fold change (vemurafenib) was -0.13 (inactive), the log2 fold change [8] was 0.001 (inactive) and the log2 fold change [9] was 0.127 (inactive). The log2 fold change (givinostat) was -0.146 (inactive) and the log2 fold change (barasertib) was 0.053 (inactive).

For TSPAN13 (UniProt O95857), the log2 fold change (ibrutinib) was 0.175 (inactive), the log2 fold change (ralimetinib) was -0.149 (inactive) and the log2 fold change [2] was 0.151 (inactive). The log2 fold change [3] was -0.198 (inactive), the log2 fold change [10] was 0.018 (inactive) and the log2 fold change [4] was 0.113 (inactive). For the same target, the log2 fold change [5] was 0.065 (inactive), the log2 fold change [6] was 0.111 (inactive) and the log2 fold change [11] was -0.078 (inactive). For the same target, the log2 fold change [7] was 0.161 (inactive), the log2 fold change (Nexturastat A) was -0.061 (inactive) and the log2 fold change (vemurafenib) was 0.103 (inactive). For the same target, the log2 fold change [8] was -0.08 (inactive), the log2 fold change [9] was -0.113 (inactive) and the log2 fold change (givinostat) was -0.063 (inactive). The log2 fold change (barasertib) was -0.041 (inactive).

In the case of TRIM23 (UniProt P36406), the log2 fold change (IRAK-1-4 Inhibitor I) is reported as 0.064 (inactive), the log2 fold change (ibrutinib) is reported as 0.072 (inactive) and the log2 fold change (ralimetinib) is reported as -0.034 (inactive). For the same target, the log2 fold change [3] was 0.146 (inactive), the log2 fold change [10] was -0.019 (inactive) and the log2 fold change (pinometostat) was -0.024 (inactive). For the same target, the log2 fold change [4] was -0.044 (inactive), the log2 fold change [5] was 0.242 (inactive) and the log2 fold change [6] was -0.025 (inactive). The log2 fold change [11] was -0.008 (inactive), the log2 fold change [12] was 0.036 (inactive) and the log2 fold change (vemurafenib) was -0.022 (inactive). For the same target, the log2 fold change [9] was 0.055 (inactive), the log2 fold change (givinostat) was 0.027 (inactive) and the log2 fold change (barasertib) was 0.021 (inactive).

In the case of UBXN8 (UniProt O00124), the log2 fold change (ibrutinib) is reported as 0.077 (inactive), the log2 fold change [1] is reported as 0.039 (inactive) and the log2 fold change (ralimetinib) is reported as 0.211 (inactive). For the same target, the log2 fold change [2] was 0.138 (inactive), the log2 fold change [10] was -0.227 (inactive) and the log2 fold change [5] was 0.259 (inactive). The log2 fold change [6] was -0.029 (inactive), the log2 fold change [11] was 0.169 (inactive) and the log2 fold change [7] was 0.023 (inactive). For the same target, the log2 fold change (Nexturastat A) was 0.334 (inactive), the log2 fold change (vemurafenib) was 0.089 (inactive) and the log2 fold change [8] was -0.024 (inactive). For the same target, the log2 fold change (barasertib) was -0.218 (inactive).

With TVP23C (UniProt Q96ET8) the log2 fold change [1] was 0.021 (inactive), the log2 fold change [3] was 0.011 (inactive) and the log2 fold change [5] was 0.037 (inactive). The log2 fold change [7] was 0.024 (inactive), the log2 fold change (vemurafenib) was -0.022 (inactive) and the log2 fold change [8] was -0.178 (inactive). For the same target, the log2 fold change [9] was -0.118 (inactive) and the log2 fold change (givinostat) was 0.043 (inactive).

For TMEM268 isoform 3 (UniProt Q5VZI3), the log2 fold change (ibrutinib) was 0.036 (inactive), the log2 fold change [1] was -0.042 (inactive) and the log2 fold change (ralimetinib) was -0.056 (inactive). The log2 fold change [2] was -0.334 (inactive), the log2 fold change [3] was -0.095 (inactive) and the log2 fold change [10] was -0.016 (inactive). For the same target, the log2 fold change [4] was -0.033 (inactive), the log2 fold change [5] was 0.014 (inactive) and the log2 fold change [6] was 0.056 (inactive). The log2 fold change [11] was 0.024 (inactive), the log2 fold change [7] was -0.178 (inactive) and the log2 fold change (Nexturastat A) was 0.124 (inactive). The log2 fold change [8] was 0.083 (inactive), the log2 fold change [9] was 0.18 (inactive) and the log2 fold change (givinostat) was 0.11 (inactive). For the same target, the log2 fold change (barasertib) was -0.461 (inactive).

With TOM1L2 (UniProt Q6ZVM7) the log2 fold change (IRAK-1-4 Inhibitor I) was -0.049 (inactive), the log2 fold change [1] was -0.031 (inactive) and the log2 fold change [2] was -0.089 (inactive). For the same target, the log2 fold change [3] was 0.049 (inactive), the log2 fold change (pinometostat) was 0.036 (inactive) and the log2 fold change [4] was -0.012 (inactive). The log2 fold change [6] was -0.038 (inactive), the log2 fold change [12] was -0.132 (inactive) and the log2 fold change (Nexturastat A) was -0.046 (inactive). For the same target, the log2 fold change (vemurafenib) was -0.008 (inactive) and the log2 fold change (givinostat) was 0.025 (inactive).

With WARS1 (UniProt G3V339) the log2 fold change [2] was 0.044 (inactive) and the log2 fold change (Nexturastat A) was 0.188 (inactive).

ULBP1 (UniProt Q9BZM6) was tested, and the log2 fold change [1] was -0.038 (inactive), the log2 fold change (ralimetinib) was -0.058 (inactive) and the log2 fold change [2] was -0.132 (inactive). The log2 fold change [3] was 0.112 (inactive), the log2 fold change [10] was 0.006 (inactive) and the log2 fold change [5] was 0.009 (inactive). For the same target, the log2 fold change [6] was -0.088 (inactive), the log2 fold change [11] was 0.023 (inactive) and the log2 fold change [7] was -0.014 (inactive). For the same target, the log2 fold change (Nexturastat A) was 0.428 (active), the log2 fold change (vemurafenib) was 0.051 (inactive) and the log2 fold change [8] was 0.053 (inactive). For the same target, the log2 fold change [9] was 0 (inactive) and the log2 fold change (givinostat) was 0.028 (inactive).

From the supplement of paper PMC10849652
